Measured values from PubChem BioAssay (NCI).
The panel holds about 79,000 compounds, 15% with a hit somewhere; the sample as a whole holds those more often. The source made the active and inactive calls. Cut-off read from the data, not from the text of the source: active = growth inhibition above about 70%; inactive = the rest.

How the values were obtained:
[1] = NCI Yeast Anticancer Drug Screen. Data for the rad52 strain (AID 147);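 note: 0% = growth of vehicle-treated control cultures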; details: S. cerevisiae rad52 mutant growth inhibition, active compounds read high
Summary of the method: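 Genetically altered yeast (DNA damage repair defect) treated with compound; inhibition calculated relative to vehicle.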

[2] = NCI Yeast Anticancer Drug Screen. Data for the wt1 strain (AID 149);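 note: 0% = growth of vehicle-treated wt1 cultures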; details: S. cerevisiae wt1 strain (SPY 50644) growth inhibition, active compounds read high
Summary of the method: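 Growth inhibition read against vehicle controls after compound exposure of the wt1 yeast strain.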

[3] = NCI Yeast Anticancer Drug Screen. Data for the rad50EPP+ strain (AID 151);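 note: 0% = growth of vehicle-treated control cultures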; details: S. cerevisiae rad50 mutant strain, active compounds read high
Summary of the method: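 Strain rad50EPP+; compound exposure; % growth inhibition vs vehicle.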

[4] = NCI Yeast Anticancer Drug Screen. Data for the mgt1 strain (AID 153); details: S. cerevisiae mgt1 mutant growth inhibition, active compounds read high
Summary of the method: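 Read-out: yeast growth inhibition vs vehicle control. Strain mgt1, drawn from a panel altered in DNA damage repair or cell cycle control.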

[5] = NCI Yeast Anticancer Drug Screen. Data for the rad50 strain (AID 155);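 note: 0% = growth of vehicle-only cultures of the same strain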; details: S. cerevisiae rad50 strain growth inhibition, active compounds read high
Summary of the method: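 Readout: growth inhibition relative to vehicle-treated cultures. Compound exposure was carried out in a genetically defined yeast strain deficient in DNA damage repair.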

[6] = NCI Yeast Anticancer Drug Screen. Data for the mec2-1 strain (AID 157); details: S. cerevisiae mec2-1 strain, active compounds read high
Summary of the method: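 Cells of the genetically defined mec2-1 yeast strain are incubated with test compound. Inhibition of growth is calculated against vehicle-treated controls.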

[7] = NCI Yeast Anticancer Drug Screen. Data for the rad14 strain (AID 159);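 note: 0% = growth of vehicle-treated control cultures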; details: S. cerevisiae rad14 strain growth inhibition, active compounds read high
Summary of the method: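 Growth inhibition vs vehicle controls; genetically altered yeast strain (DNA damage repair defect) treated with test compounds.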

[8] = NCI Yeast Anticancer Drug Screen. Data for the sgs1 mgt1 strain (AID 161);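 note: 0% = growth of cultures given vehicle only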; details: S. cerevisiae sgs1 mgt1 strain, active compounds read high
Summary of the method: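 Read-out: growth inhibition vs vehicle controls. Cells: mutant yeast strain deficient in DNA damage repair.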

[9] = NCI Yeast Anticancer Drug Screen. Data for the CLN2oe strain (AID 163);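 note: 0% = growth of vehicle-only control cultures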; details: S. cerevisiae CLN2oe strain, active compounds read high
Summary of the method: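 Strain altered in cell-cycle control, incubated with compound; growth compared to solvent-treated controls.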

[10] = NCI Yeast Anticancer Drug Screen. Data for the cln2 rad14 strain (AID 165);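 note: 0% = growth equal to vehicle treated cultures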; details: S. cerevisiae cln2 rad14 strain, active compounds read high
Summary of the method: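 The screen exposed genetically defined yeast (cln2 rad14) to test compounds and scored growth inhibition relative to vehicle-treated controls.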

[11] = NCI Yeast Anticancer Drug Screen. Data for the bub3 strain (AID 167); details: S. cerevisiae bub3 mutant strain, active compounds read high
Summary of the method: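 Readout: yeast growth inhibition, expressed relative to vehicle-only wells. The test organism is a mutant strain from a panel with lesions in DNA repair or checkpoint genes.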

[12] = NCI Yeast Anticancer Drug Screen. Data for the wt2 strain (AID 169);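 note: 0% = growth of vehicle-treated yeast cultures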; details: S. cerevisiae wt2 strain growth inhibition, active compounds read high
Summary of the method: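 Steps: yeast strain treated with compound; growth recorded; inhibition calculated relative to cultures given vehicle alone.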

[13] = NCI Yeast Anticancer Drug Screen. Data for the mlh1 strain (AID 171);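 note: 0% = growth of vehicle-treated control cultures of the same strain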; details: S. cerevisiae mlh1 strain growth inhibition, active compounds read high
Summary of the method: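 Yeast screen: mutant strain plus compound, growth scored against vehicle control wells.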

[14] = NCI Yeast Anticancer Drug Screen. Data for the sgs1 strain (AID 173);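 note: 0% = growth of vehicle-only control cultures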; details: S. cerevisiae sgs1 mutant, active compounds read high
Summary of the method: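 Inhibition of yeast growth served as the measure. The mutant strain was treated with each compound, and growth was normalised to cultures receiving vehicle alone.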

[15] = NCI Yeast Anticancer Drug Screen. Data for the mlh1 rad18 strain (AID 175); details: S. cerevisiae mlh1 rad18 strain growth inhibition, active compounds read high
Summary of the method: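 Compound-treated yeast growth, normalised to vehicle controls. Strain bears defined DNA repair mutations.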

[16] = NCI Yeast Anticancer Drug Screen. Data for the rad18 strain (AID 177); details: S. cerevisiae rad18 mutant growth inhibition, active compounds read high
Summary of the method: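 Inhibition values reflect reduced yeast growth compared with vehicle-treated controls, using a strain engineered with a DNA damage repair defect.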

[17] = at 5.0 µM (retest, dose inferred, filed as 0.5)
[18] = at 50.0 µM (retest, dose inferred, filed as 5.0)

Measured: growth inhibition

O=C1Nc2ccc(Cl)c(I)c2C1=O
active: [1]; at 100.0 µM 84% | [3]; at 100.0 µM 79% | [5]; at 100.0 µM 88% | [7]; at 100.0 µM 84% | [11]; [18] 70% | [11]; at 50.0 µM 79% | [11]; at 100.0 µM 90% | [13]; at 100.0 µM 83% | [14]; at 100.0 µM 92% | [16]; at 100.0 µM 91%
inactive: [1]; at 1.2 µM 3% | [1]; at 3.7 µM 10% | [1]; at 11.0 µM 7% | [1]; at 33.0 µM 32% | [2]; at 1.2 µM -11% | [2]; at 3.7 µM -13% | [2]; at 11.0 µM -11% | [2]; at 33.0 µM -14% | [2]; at 100.0 µM 45% | [3]; at 1.2 µM 28% | [3]; at 3.7 µM 35% | [3]; at 11.0 µM 44% | [3]; at 33.0 µM 65% | [4]; at 1.2 µM -11% | [4]; at 3.7 µM -13% | [4]; at 11.0 µM -5% | [4]; at 33.0 µM -3% | [4]; at 100.0 µM 59% | [5]; at 1.2 µM -6% | [5]; at 3.7 µM -11% | [5]; [17] -13% | [5]; at 11.0 µM -23% | [5]; at 33.0 µM 26% | [5]; [18] 60% | [5]; at 50.0 µM 35.5% | [6]; at 1.2 µM 2% | [6]; at 3.7 µM 16% | [6]; [17] 3% | [6]; at 11.0 µM 16% | [6]; at 33.0 µM 10% | [6]; [18] 6% | [6]; at 50.0 µM 62.4% | [6]; at 100.0 µM 58% | [7]; at 1.2 µM 8% | [7]; at 3.7 µM -1% | [7]; at 11.0 µM 1% | [7]; at 33.0 µM 11% | [8]; [17] -1% | [8]; [18] 17% | [8]; at 50.0 µM 41.9% | [9]; at 1.2 µM 5% | [9]; at 3.7 µM 21% | [9]; at 11.0 µM -1% | [9]; at 33.0 µM 5% | [9]; at 100.0 µM 47% | [10]; [17] 1% | [10]; [18] 32% | [10]; at 50.0 µM 37.1% | [11]; at 1.2 µM -14% | [11]; at 3.7 µM -5% | [11]; [17] -23% | [11]; at 11.0 µM -4% | [11]; at 33.0 µM 5% | [12]; at 1.2 µM -1% | [12]; at 3.7 µM 0% | [12]; at 11.0 µM 3% | [12]; at 33.0 µM 2% | [12]; at 100.0 µM 52% | [13]; at 1.2 µM 31% | [13]; at 3.7 µM 29% | [13]; at 11.0 µM 27% | [13]; at 33.0 µM 36% | [14]; at 1.2 µM 21% | [14]; at 3.7 µM 23% | [14]; at 11.0 µM 26% | [14]; at 33.0 µM 36% | [15]; [17] 0% | [15]; [18] 68% | [15]; at 50.0 µM 67.2% | [16]; at 1.2 µM 28% | [16]; at 3.7 µM 30% | [16]; at 11.0 µM 29% | [16]; at 33.0 µM 41%

O=C(c1ccc(Cl)cc1Cl)C(Cl)Cl
active: [1]; at 33.0 µM 74% | [1]; at 100.0 µM 98% | [2]; at 100.0 µM 98% | [3]; at 33.0 µM 94% | [3]; at 100.0 µM 96% | [4]; at 100.0 µM 99% | [5]; at 33.0 µM 79% | [5]; [18] 84% | [5]; at 50.0 µM 83.8% | [5]; at 100.0 µM 98% | [6]; at 33.0 µM 81% | [6]; [18] 82% | [6]; at 50.0 µM 85.5% | [6]; at 100.0 µM 98% | [7]; at 100.0 µM 98% | [8]; [18] 99% | [8]; at 50.0 µM 83.8% | [9]; at 100.0 µM 98% | [10]; [18] 98% | [11]; at 33.0 µM 80% | [11]; [18] 96% | [11]; at 50.0 µM 88.8% | [11]; at 100.0 µM 97% | [12]; at 33.0 µM 71% | [12]; at 100.0 µM 98% | [13]; at 33.0 µM 83% | [13]; at 100.0 µM 99% | [14]; at 33.0 µM 80% | [14]; at 100.0 µM 98% | [15]; [18] 75% | [15]; at 50.0 µM 88.5% | [16]; at 33.0 µM 76% | [16]; at 100.0 µM 98%
inactive: [1]; at 1.2 µM 4% | [1]; at 3.7 µM 0% | [1]; at 11.0 µM 14% | [2]; at 1.2 µM -1% | [2]; at 3.7 µM -6% | [2]; at 11.0 µM 3% | [2]; at 33.0 µM 56% | [3]; at 1.2 µM 40% | [3]; at 3.7 µM 53% | [3]; at 11.0 µM 65% | [4]; at 1.2 µM -21% | [4]; at 3.7 µM -34% | [4]; at 11.0 µM -13% | [4]; at 33.0 µM 68% | [5]; at 1.2 µM 11% | [5]; at 3.7 µM 11% | [5]; [17] 46% | [5]; at 11.0 µM 13% | [6]; at 1.2 µM -22% | [6]; at 3.7 µM -24% | [6]; [17] 40% | [6]; at 11.0 µM -9% | [7]; at 1.2 µM -17% | [7]; at 3.7 µM -25% | [7]; at 11.0 µM -15% | [7]; at 33.0 µM 53% | [8]; [17] 13% | [9]; at 1.2 µM -11% | [9]; at 3.7 µM -8% | [9]; at 11.0 µM -13% | [9]; at 33.0 µM 18% | [10]; [17] 68% | [10]; at 50.0 µM 53.6% | [11]; at 1.2 µM -20% | [11]; at 3.7 µM -11% | [11]; [17] -4% | [11]; at 11.0 µM 3% | [12]; at 1.2 µM -8% | [12]; at 3.7 µM -7% | [12]; at 11.0 µM 16% | [13]; at 1.2 µM -10% | [13]; at 3.7 µM 3% | [13]; at 11.0 µM 20% | [14]; at 1.2 µM -14% | [14]; at 3.7 µM -14% | [14]; at 11.0 µM 14% | [15]; [17] 34% | [16]; at 1.2 µM -30% | [16]; at 3.7 µM -34% | [16]; at 11.0 µM -1%
